# G9a block = qHTS Assay for Inhibitors of Histone Lysine Methyltransferase G9a; 8.8% of 350,000 active; G9a H3K9 monomethylation, AlphaScreen, 2 h; Potency, µM (series often up to 102 µM), actives largely listed as inhibitors; AID 504332, 2011; Histone-lysine N-methyltransferase EHMT2 (Homo sapiens), Q96KQ7; further: nearly all actives have a fitted effect of over 75% in size
# Target sequence (Q96KQ7 913-1193 limits assumed): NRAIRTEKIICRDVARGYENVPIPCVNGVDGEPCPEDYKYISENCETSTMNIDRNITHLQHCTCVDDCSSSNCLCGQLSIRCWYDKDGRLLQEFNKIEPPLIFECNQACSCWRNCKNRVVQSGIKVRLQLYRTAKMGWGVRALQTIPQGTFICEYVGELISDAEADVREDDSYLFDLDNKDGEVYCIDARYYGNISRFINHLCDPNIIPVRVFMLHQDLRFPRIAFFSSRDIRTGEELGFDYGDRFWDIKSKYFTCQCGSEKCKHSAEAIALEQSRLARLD
#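 AlphaScreen read-out: biotin-H3K9 peptide (500 nM) methylation by 20 nM enzyme with 20 uM SAM, 2 h at room temperature after 15 min compound preincubation; anti-monomethyl H3K9 antibody plus donor/acceptor beads, 10 min dark.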
# Sfp PPTase inh = qHTS Assay for Inhibitors of Bacillus subtilis Sfp phosphopantetheinyl transferase (PPTase); 4'-phosphopantetheinyl transferase ffp (Bacillus subtilis), Q9F4F7; Biochemical Sfp PPTase activity, qHTS; Potency, µM, hits mostly inhibitors; 3.5% of 310,000 active; AID 1490, 2009;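 further: the enzyme is Sfp with the accession as filed and its product quenches rhodamine fluorescence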
#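 Compounds were incubated with enzyme (final 15 nM) for 15 min at room temperature before substrate addition started the reaction. Fluorescence at 525 nm excitation, 598 nm emission was recorded immediately and after 30 minutes.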
# L3MBTL1 inh = qHTS Assay for the Inhibitors of L3MBTL1 | 0.66% of 230,000 active | Potency, µM (top dose mostly 57.1 µM), hits mostly inhibitors | AlphaScreen L3MBTL1–H3K9me1 peptide binding | Lethal(3)malignant brain tumor-like protein 1 (Homo sapiens), Q9Y468 | AID 485360, 2010; further: nearly all actives have a fitted effect of over 60% in size
#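 First, the protein-peptide complex forms for 30 min at room temperature (L3MBTL1 50 nM, biotinylated H3K9me1 peptide 75 nM). Next, compounds are pin-transferred and incubated 30 min. Finally, AlphaScreen beads are added and read after 30 min.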
# BAZ2B block = qHTS Assay for Inhibitors of BAZ2B; AID 504333, 2011; AlphaScreen BAZ2B-H3K14Ac peptide displacement; Potency, µM (titrated, usually from 114 µM), usual class: inhibitors; Bromodomain adjacent to zinc finger domain protein 2B (Homo sapiens), Q9UIF8; 4.4% of 360,000 active; further: nearly all actives have a fitted effect of over 60% in size
#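 Protein-peptide AlphaScreen: BAZ2B 50 nM, b-H3K14Ac 50 nM, 1x PBS pH 7.4 + 0.01% Tween-20. Preincubation 30 min RT; cpd 30 min RT (top 110 uM); beads 20 min RT, light-protected.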
# HP1b binding inh = HTS for Inhibitors of HP1-beta Chromodomain Interactions with Methylated Histone Tails. AlphaScreen HP1-beta / biotin-H3K9me3 peptide binding. Potency, µM (highest dose often 114 µM), actives largely listed as inhibitors. 0.56% of 390,000 active. AID 540317, 2011; further: nearly all actives have a fitted effect of over 70% in size
# Target sequence (P83916 whole entry, looked up): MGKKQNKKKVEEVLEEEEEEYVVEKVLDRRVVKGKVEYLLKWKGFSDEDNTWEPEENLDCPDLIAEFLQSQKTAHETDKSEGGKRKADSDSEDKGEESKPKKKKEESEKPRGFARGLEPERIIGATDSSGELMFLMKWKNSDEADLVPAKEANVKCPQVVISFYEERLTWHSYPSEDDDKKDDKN
#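 AlphaScreen: HP1-beta (50 nM) preformed 30 min with biotin-H3(1-18)K9me3 peptide (50 nM) in PBS pH 7.4, 0.01% Tween-20. Compound added for 30 min at RT, then streptavidin donor/nickel chelate acceptor beads (10 ug/mL) for 30 min.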
# JMJD2A Tudor = qHTS Assay for Inhibitors of JMJD2A-Tudor Domain; Lysine-specific demethylase 4A (Homo sapiens), O75164; AlphaScreen JMJD2A-Tudor / H3K4me3 peptide binding; Potency, µM (titrated, usually from 114 µM), actives largely listed as inhibitors; 4.4% of 390,000 active; further: nearly all actives have a fitted effect of over 50% in size
# Hits are given with their value; i = inactive; ? = inconclusive; nt = no result shown; ! = a repeat was not active; [ ] = another dose, or the depositor's remark. In the library only some 12% were active in any assay of this set; here they are far more common. The call rests on the fitted dose curve; in most records, active means well fitted curve in the direction sought with a large enough effect; inconclusive means small, poorly fitted or top-dose-only effect, or another doubt; inactive means no such curve, though single readings can be large; an effect the other way counts as inactive or inconclusive.
SMILES,G9a block,Sfp PPTase inh,L3MBTL1 inh,BAZ2B block,HP1b binding inh,JMJD2A Tudor
Cc1ccc(CNC(=O)c2c3c(nc4ccccc24)C(=O)N(C2CCCCC2)C3)cc1,i,nt,nt,i,?,?
COc1ccc(C(=O)N2CCC3(CCN(Cc4cc(C(F)(F)F)cc(C(F)(F)F)c4)CC3)CC2)cc1,i[12.7 µM],i,nt,nt,nt,nt
O=S(=O)(Nc1nc2ccccc2nc1Cl)c1ccc(Br)cc1,?,71µM,?,nt,i,i
CC(C)C[C@H](N)CSSC[C@@H](N)CC(C)C,16µM,nt,nt,nt,nt,nt
C[N+]1(Cc2ccccc2)CCC(C(=O)OCC2CCCC2)CC1 (stereo unspecified),i,?,nt,nt,nt,nt
COc1cc(OC)c(N(C)C(=O)C2CCCN(c3ncnc4c3nc3n4CCCCC3)C2)cc1Cl (stereo unspecified),i,nt,nt,i,i,i
C[C@H](NC(=O)CNC(=O)[C@@H](NC(=O)[C@H](Cc1ccccc1)NC(=O)CNC(=O)CNC[C@@H](N)Cc1ccccc1)[C@@H](C)O)C(=O)N[C@@H](CCCN=C(N)N)C(=O)N[C@@H](CCCCN)C(=O)N[C@@H](CO)C(=O)N[C@@H](C)C(=O)N[C@@H](CCCN=C(N)N)C(=O)N[C@@H](CCCCN)C(N)=O,nt,i,nt,nt,nt,nt
CCOc1ccc(-c2csc(NNC3=NCCCCC3)n2)cc1,7.9µM,10µM,i,50µM,?,i[11.4 µM]
COc1ccc2c(c1)cc1c(=O)n(CC(=O)NCc3ccco3)nc(C)n12,i,nt,nt,i,i,i
CCCCC1=CC2=C(c3ccco3)C(=O)C(C)(OC(=O)c3ccc(OC)cc3)C(=O)C2=CN1C1CCCCC1 (stereo unspecified),?,56µM!,nt,?,i,?
CCCCc1cc(=O)oc2c(CN3CCCC3)c(O)ccc12,?,i,i,i,i,i
CC(=O)Nc1sc2c(c1C(c1ccc(Cl)cc1)N1CCOCC1)CCCC2 (stereo unspecified),45µM,i,nt,?,?,?
COc1ccc(NC(=O)/C(C#N)=C\c2ccc(OCc3ccc(C(=O)O)cc3)c(OC)c2)cc1,?,i,nt,?,?,?
CCOc1ccc(CNC(=O)C2CCN(S(=O)(=O)c3cn(C)cn3)CC2)cc1,i[12.7 µM],nt,nt,i,i,i
CC/C(=N\NC(=O)c1ccc(N(C)C)cc1)c1ccccc1,28.2µM,i,i,i,i,?
Cc1cccc(OCC(=O)N(Cc2cccs2)C2CCS(=O)(=O)C2)c1C (stereo unspecified),50.1µM,i,i,i,i,i
COc1ccc(C2c3c(n(C)c4ccccc34)C(=O)N2CC(=O)Nc2ccc(C)cc2Cl)cc1 (stereo unspecified),?,nt,nt,i,i,i
COC(=O)CNC(=O)C1Nc2ccccc2C2C=CCC12 (stereo unspecified),nt,nt,nt,nt,i,56µM
Cc1nn(-c2ccc(Cl)cc2)c2nc(-c3cccnc3)cc(C(F)(F)F)c12,i,nt,nt,i,i,i
CCCCNC(=O)CC1S/C(=N/N=C/c2ccc(OC)cc2)NC1=O (stereo unspecified),i,i,nt,i,i,i
O=C(NCCCN1CCOCC1)c1onc(CSc2nc3ccccc3[nH]2)c1C(=O)NCCCN1CCOCC1,50µM,i,i,i,i,i
COc1ccc(Cl)cc1NC(=S)NCCc1c[nH]c2ccccc12,?,i,i,39.8µM,i,50.1µM
COc1ccc2oc(-c3ccc(NC(=O)c4ccc(Cl)cc4Cl)cc3)nc2c1,i,nt,nt,i,i,i
COc1cc(C#Cc2c(-c3cncn3C)n(C)c3ccc(-c4cnc(OC)nc4)cc23)cc(OC)c1,i[0.501 µM],nt,i,50µM,i,?
Cc1ccc(CSc2nc3ccc(NC(=O)C(C)C)cc3s2)cc1,i,nt,nt,i,i,i
O=S(=O)(c1cccc2cnccc12)N1CCCNCC1,?,i,i,i,i,89.1µM
COc1cc(NC(=S)Nc2cccc(Cl)c2Cl)c(OC)cc1Cl,?,50.1µM,i,i,i,i
CCCc1cc(=O)[nH]c2nnc(SCC)n12,?,nt,nt,i,i,i
CCC1CCCCN1Cc1cn2c(-c3ccc(Br)cc3)nnc2s1 (stereo unspecified),i,nt,nt,i,i,i
Cn1ccnc1SCC(=O)c1ccc(Br)cc1,50.1µM,i,i,?,i,?
